WRN inhibitor: qHTS for Inhibitors of WRN Helicase; Bifunctional 3'-5' exonuclease/ATP-dependent helicase WRN (Homo sapiens), Q14191; WRN helicase unwinding, fluorescent forked duplex, kinetic; Potency, µM (doses to about 114 µM), without a hit: top-dose activity change, negative = inhibition, hits mostly inhibitors; 0.46% of 360,000 active; note: % is set by controls: 0 for no effect and ±100 for the full control effect; nearly all actives have a fitted effect of over 55% in size
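WRN at 20 nM final was preincubated with compound for 15 min at room temperature; reaction started with 100 nM forked duplex oligonucleotide carrying fluorophore and quencher plus 2 mM ATP (final). Unwinding followed kinetically by red fluorescence (ex 525/em 598 nm).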
POLB inh: qHTS Assay for Inhibitors of DNA Polymerase Beta | Potency, µM (doses to about 114 µM), for inactives: top-dose activity change, negative = inhibition, most hits filed as inhibitors | Pol beta primer extension/strand displacement, fluorescence kinetic | 1.3% of 340,000 active; note: % is set by controls: 0 for no effect and ±100 for the full control effect
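Preincubation: enzyme (10 nM) with compound, 15 min, RT. Reaction: substrate added to 50 nM final. Reads: 0 and 10 min. Analysis: normalized, Hill fit.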
POLI inh: qHTS for Inhibitors of Polymerase Iota; 1% of 390,000 active; Pol iota fluorescent replication assay, 10 min; DNA polymerase iota (Homo sapiens), Q9UNA4; Potency, µM (titrated, usually from 115 µM), inactives show top-dose activity, negative = inhibition, most hits filed as inhibitors; AID 588590, 2011
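Pol iota at 10 nM preincubated 15 min with compounds at room temperature; reaction started with fluorescent substrate, 50 nM final. Fluorescence read kinetically at 0 and 10 min; buffer-only wells as negative control.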
Pol kappa inh-1: qHTS for Inhibitors of Polymerase Kappa; purified Pol kappa, fluorescent DNA synthesis assay, 10 min; Potency, µM (series often up to 107 µM), without a hit: top-dose activity, negative = inhibition, most hits filed as inhibitors; 0.53% of 400,000 active; note: % is set by controls: 0 for no effect and ±100 for the full control effect
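50 nM final substrate added after 15 min RT preincubation of 10 nM Pol kappa with compound; fluorescence read at 0 and 10 min.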
FEN1 inhibitor: qHTS Assay for the Inhibitors of Human Flap endonuclease 1 (FEN1); P39748; Recombinant FEN1 flap cleavage, fluorescence, 15 min; Potency, µM (series often up to 114 µM), without a hit: at the top dose activity change, negative = inhibition, most hits filed as inhibitors; 0.35% of 390,000 active; AID 588795, 2011; note: % is set by controls: 0 for no effect and ±100 for the full control effect; nearly all actives have a fitted effect of over 65% in size
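Recombinant FEN1 (10 nM) was preincubated with pin-transferred compounds for 15 min at room temperature, then flap DNA substrate (50 nM final) was added. Plates were read at 0 and 15 min, and normalized concentration–response data were fitted to a four-parameter Hill equation.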
Pol eta inh-1: qHTS for Inhibitors of Polymerase Eta | recombinant Pol eta, fluorescent DNA replication assay | 1.2% of 390,000 active | AID 588591, 2011 | DNA polymerase eta (Homo sapiens), Q9Y253 | Potency, µM (doses to about 114 µM), without a hit: at the top dose activity change, negative = inhibition, usual class: inhibitors; note: % is set by controls: 0 for no effect and ±100 for the full control effect
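Pol eta at 10 nM preincubated with compounds 15 min at room temperature; reaction started with fluorescent substrate (50 nM final) and read kinetically at 0 and 10 min.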
Pol iota confirm: qHTS for Inhibitors of Polymerase Iota: Confirmatory Assay for Cherry-picked Compounds | shares compounds with Pol kappa inh-1 | Pol iota primer extension, TAMRA/BHQ fluorescence | Potency, µM, hits mostly inhibitors | 77% of 1,500 active
Pol kappa inh-2: qHTS for Inhibitors of Polymerase Kappa: Confirmatory Assay for Cherry-picked Compounds; 76% of 920 active; shares compounds with Pol eta inh-1; Potency, µM, hits mostly inhibitors; purified Pol-kappa, fluorescent strand-displacement substrate; AID 720501, 2013
Pol eta inh-2: qHTS for Inhibitors of Polymerase Eta: Confirmatory Assay for Cherry-picked Compounds; shares compounds with Pol eta inh-1; Pol eta primer extension, TAMRA/BHQ fluorescence, 10 min; Potency, µM, actives largely listed as inhibitors; 64% of 2,600 active; AID 720502, 2013
The depositor's hits bear a star; ? = inconclusive; · = no result given; [ ] = remark or other dose. Most compounds without a hit are left out; they make up all but 2.4% or so of the library. Calls come from the whole dose curve; as a rule, active = well fitted curve in the direction sought with a large enough effect; inconclusive = small, poorly fitted or top-dose-only effect, or another doubt; inactive = no such curve, though single readings can be large; an effect the other way counts as inactive or inconclusive. Potency is the fitted concentration of half-maximal effect.

SMILES	WRN inhibitor	POLB inh	POLI inh	Pol kappa inh-1	FEN1 inhibitor	Pol eta inh-1	Pol iota confirm	Pol eta inh-2	others
C[C@H]1CN([C@@H](C)CO)C(=O)CCCn2cc(nn2)CO[C@@H]1CN(C)S(=O)(=O)c1cccc(F)c1	4.5%	·	·	·	·	-7.4%	·	·
O=C(O)c1cc(/C=C/C(=O)c2cc(F)ccc2O)c2c(c1)COCO2	-24.7%[11.6 µM]	?	14.1µM*	?	-28.3%	22.4µM*	67*	47.8*
Cc1ccccc1Nc1nn2c(=O)c3ccc(C(=O)NCC(C)c4ccccc4)cc3nc2s1 (configuration not stated)	·	0.8%	20.5%	-18.0%	-12.1%	-8.8%	·	·
COC(=O)c1nc(NC(=O)c2ccc(Br)cc2)n[nH]1	-17.7%	12.8%	-3.3%	-12.0%	1.4%	-2.6%	·	·
O=C(CSc1nnc(SCc2ccccc2)s1)N/N=C/C=C/c1ccco1	39.8µM*	10µM*	14.1µM*	25.1µM*	?	2.82µM*	15*	19*	Pol kappa inh-2=15*
Cc1ccc(-c2nnn3c2nc(NCCc2ccc(Cl)cc2)c2ccccc23)cc1	·	3.9%	38.8%	-5.5%	-4.9%	-13.6%	·	·
Cc1ccc(CNc2ccc(O)cc2)cc1	?	?	3.55µM*	?	?	28.2µM*	?	?
COC(=O)N(C)C[C@H]1OCc2cnnn2CCCC(=O)N([C@H](C)CO)C[C@H]1C	-2.0%	·	·	·	·	-11.1%	·	·
c1ccc2c(-c3ccncc3)c[nH]c2c1	-12.8%	-2.1%	-4.9%	-12.0%	-10.3%	-17.2%	·	·
O=C(O)c1ccc(N=Nc2c(O)ccc3ncccc23)cc1	?	5.01µM*	3.98µM*	28.2µM*	?	2.82µM*	33.6*	15.1*	Pol kappa inh-2=10.6*
CC1CCCCC1NC(=O)COC(=O)c1c2c(nc3ccccc13)/C(=C\c1ccco1)CC2 (configuration not stated)	?	·	3.16µM*	22.4µM*	50.1µM*	10µM*	59.7*	33.8*	Pol kappa inh-2=21.2*
Cc1ccnc2nc(C(=O)Nc3nc(-c4ccccn4)cs3)nn12	?	11.2µM*	50.1µM*	?	?	79.4µM*	67*	84.9*
Cc1nc2ccn(Cc3cccnc3)c(=O)c2cc1C(=O)NCc1ccccc1	·	29.3%	4.1%	0.0%	-1.4%	-2.4%	·	·
CC(C)Oc1ccc(CNC(=O)CCCN2C(=O)c3cccnc3Oc3ccc(Cl)cc32)cc1	·	-12.8%	30.9%	-4.4%	8.2%	-19.1%	·	·
CCOc1ccc(CNS(=O)(=O)c2ccc3[nH]c(=O)ccc3c2)cc1	·	17.1%	-3.5%	-5.1%[60.1 µM]	7.5%	-13.0%	·	·
CC(=O)Nc1ccc(OC(C)=O)cc1	·	·	·	-9.4%[19.4 µM]	·	·	·	·
Cc1ccc(-c2nc3ccccc3o2)cc1NC(=O)Cc1ccc(Cl)cc1	·	-6.1%	34.6%	-3.4%	-0.2%	-17.1%	·	·
Cc1cc(/C=N/NC(=O)C(O)(c2ccccc2)c2ccccc2)c(C)n1-c1cccc(C(=O)O)c1	?	15.8µM*	15.8µM*	?	?	10µM*	33.6*	15.1*
Cc1cc(=O)oc2cc(NC(=O)COc3ccccc3[N+](=O)[O-])ccc12	-34.6%[11.6 µM]	·	?	-19.3%	13.0%	?	?	·
COc1ccc(C(=O)/C=C/c2ccc(OCc3ccccc3)cc2)cc1CSCC(=O)O	?	5.4%	44.7µM*	-19.5%	-17.4%	44.7µM*	?	?
Cc1c(C(=O)O)sc2nc(CSc3ncc(C(F)(F)F)cc3Cl)[nH]c(=O)c12	-19.3%	39.8µM*	?	-19.1%	-20.3%	31.6µM*	?	67.5*
CN1CCN(c2ncnc3ccc(-c4ccccc4Cl)cc23)CC1	·	·	·	-0.6%[60.1 µM]	·	·	·	·
O=C1C2C(C(=O)N1/N=C/c1cc([N+](=O)[O-])c(O)cc1O)C1C=CC2C12CC2 (configuration not stated)	?	11.2µM*	20µM*	50.1µM*	-32.0%	10µM*	42.3*	30.1*
O=C1C=C(O)CC(c2ccco2)C1 (configuration not stated)	?	6.31µM*	4.47µM*	?	?	3.16µM*	75.2*	30.1*	Pol kappa inh-2=16.8*
CCCCCC(=O)N1C[C@H](n2cc(-c3ccc(F)cc3)nn2)[C@@H](O)C[C@@H]1c1ccc(OC)cc1	-8.6%	·	·	·	·	-11.4%	·	·
O=C(O)c1ccc(COc2ccc3ccccc3c2/C=C2/NC(=O)N(Cc3ccc(F)cc3)C2=O)cc1	79.4µM*	22.4µM*	-3.8%	?	?	31.6µM*	?	?	Pol kappa inh-2=37.7*
Cc1cccc(NC(=O)CNCC(=O)Nc2cccc(C)c2C)c1C	5.0%	40.5%	52.8%	18.2%	6.9%	-5.1%	·	·
CN(C)c1ncc2ncc(=O)n(CCc3ccccc3)c2n1	·	·	·	1.8%[60.1 µM]	·	·	·	·
CN(C)c1ccc(/C=C/c2ccnc3c2ccc2ccccc23)cc1	·	·	30.9%	-6.5%	-2.9%	·	·	·

Screening data: PubChem BioAssay, National Center for Advancing Translational Sciences (NCATS)
